Screening data deposited in PubChem by National Center for Advancing Translational Sciences (NCATS).
A selection: hits, their analogues and other compounds. The true share with any hit is near 11%.
G9a block: blocks human histone lysine methyltransferase G9a; G9a H3K9 monomethylation, AlphaScreen, 2 h; Potency, µM (series often up to 102 µM), without a hit: at the top dose activity, negative = inhibition, hits mostly inhibitors; hit rate 8.8% among 350,000; AID 504332; note: % is set by controls: 0 for no effect and ±100 for the full control effect; nearly all actives have a fitted effect of over 75% in size
Target sequence (Q96KQ7 913-1193 limits assumed): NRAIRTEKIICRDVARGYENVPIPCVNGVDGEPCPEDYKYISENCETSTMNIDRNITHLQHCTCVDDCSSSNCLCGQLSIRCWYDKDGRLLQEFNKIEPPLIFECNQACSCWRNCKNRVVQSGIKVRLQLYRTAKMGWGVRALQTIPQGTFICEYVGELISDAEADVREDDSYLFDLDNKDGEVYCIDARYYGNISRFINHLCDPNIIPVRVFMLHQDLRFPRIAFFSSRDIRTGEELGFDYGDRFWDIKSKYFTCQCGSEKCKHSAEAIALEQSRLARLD
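AlphaScreen read-out: biotin-H3K9 peptide (500 nM) methylation by 20 nM enzyme with 20 uM SAM, 2 h at room temperature after 15 min compound preincubation; anti-monomethyl H3K9 antibody plus donor/acceptor beads, 10 min dark.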
PLK1 PBD inh: inhibitors of human PLK1 polo-box domain binding; Potency, µM, for the others: max response, negative = inhibition, usual class: inhibitors; Plk1 PBD binding of FITC phosphopeptide, fluorescence polarization; hit rate 2.8% among 360,000; note: series mostly up to about 57 µM; % is set by controls: 0 for no effect and ±100 for the full control effect; nearly all actives have a fitted effect of over 65% in size
VDR inhibitor: blocks the human vitamin D receptor; VDR-SRC2-3 peptide fluorescence polarization, 2 h; Potency, µM, without a hit: max response, negative = inhibition, hits mostly inhibitors; hit rate 0.93% among 400,000; note: % is set by controls: 0 for no effect and ±100 for the full control effect
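FP read-out; VDR + SRC2-3 coactivator peptide; 23 nl compound by pintool; 2 h RT incubation; reagents held at 4 deg C, protected from light.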
HP1b chromo inh: HP1-beta chromodomain-methylated histone interaction inhibition | Potency, µM (top dose mostly 114 µM), for inactives: at the top dose activity change, negative = inhibition, actives largely listed as inhibitors | AID 540317 | hit rate 0.56% among 390,000 | AlphaScreen HP1-beta / biotin-H3K9me3 peptide binding | P83916; note: nearly all actives have a fitted effect of over 70% in size
Target sequence (P83916 whole entry, looked up): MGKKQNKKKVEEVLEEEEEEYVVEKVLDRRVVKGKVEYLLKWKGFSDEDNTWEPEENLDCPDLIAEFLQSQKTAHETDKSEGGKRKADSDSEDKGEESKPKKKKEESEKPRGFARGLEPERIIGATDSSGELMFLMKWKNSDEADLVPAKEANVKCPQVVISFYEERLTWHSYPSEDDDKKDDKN
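HP1-beta protein (50 nM final) preincubated 30 min at room temperature with biotinylated H3(1-18)K9me3 peptide (50 nM) in PBS pH 7.4, 0.01% Tween-20, then compound added for 30 min. AlphaScreen streptavidin donor/nickel chelate acceptor beads (10 ug/mL final), 30 min dark, luminescence read.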
BAZ2B block: BAZ2B (human) inhibition; AID 504333; AlphaScreen BAZ2B-H3K14Ac peptide displacement; hit rate 4.4% among 360,000; Potency, µM (series often up to 114 µM), inactives show top-dose activity change, negative = inhibition, usual class: inhibitors; Q9UIF8; note: % is set by controls: 0 for no effect and ±100 for the full control effect; nearly all actives have a fitted effect of over 60% in size
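Multi-concentration screen (max 110 uM) measuring displacement of acetylated histone H3 peptide from BAZ2B by AlphaScreen, using 50 nM protein, 50 nM peptide and 10 ug/mL streptavidin donor plus Ni-chelate acceptor beads.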
JMJD2A Tudor inh: blocks the human JMJD2A Tudor domain; O75164; AlphaScreen JMJD2A-Tudor / H3K4me3 peptide binding; Potency, µM (highest dose often 114 µM), without a hit: at the top dose activity change, negative = inhibition, hits mostly inhibitors; hit rate 4.4% among 390,000; AID 504339; note: % is set by controls: 0 for no effect and ±100 for the full control effect; nearly all actives have a fitted effect of over 50% in size
Starred values were filed as active, the others as inactive; u = inconclusive; x = no result given; ! = not confirmed by another sample; [ ] = dose if it differs, or a comment. Calls come from the whole dose curve; as a rule, active = well fitted curve in the direction sought with a large enough effect; inconclusive = small, poorly fitted or top-dose-only effect, or another doubt; inactive = no such curve, though single readings can be large; an effect the other way counts as inactive or inconclusive. Potency is the fitted concentration of half-maximal effect.

SMILES	G9a block	PLK1 PBD inh	VDR inhibitor	HP1b chromo inh	BAZ2B block	JMJD2A Tudor inh
O=C1CN(C(=S)Nc2ccccc2Cl)CCN1	44.7µM*	-21.5%	23.1%	38.6%	-28.3%	-8.5%
Cc1ccc(C(=O)C2=C(O)C(=O)N(Cc3ccccc3)C2c2cccnc2)o1 (stereo unspecified)	50.1µM*	u	-10.1%	-9.8%	-0.8%	50.1µM*
c1ccc(-c2c3ccccc3nc3[nH]c4ccccc4c23)cc1	89.1µM*	-12.2%	-7.9%	55.8%	4.3%	-7.7%
COc1ccc(C)cc1NC(=O)CNC(=O)[C@@H]1Cc2ccccc2CN1	44.7µM*	-5.8%	6.8%	29.2%	-5.7%[57.1 µM]	-12.0%
COc1cc(/C=C2/C(=N)N3C=CSC3=NC2=O)ccc1OCCOc1ccc(NC(C)=O)cc1	-3.6%	-5.5%	-13.3%	4.5%	-10.2%	-14.1%
S=C(NCc1cccs1)Nc1cccc2ccccc12	-39.8%	u	-15.2%	16.9%	u	-14.9%[57.1 µM]
C=CCOc1ccc(/C=N/NC(=O)C(=O)N2CCCCCC2)cc1OC	14.7%	-4.6%	-6.2%	-3.7%	3.7%	-10.1%
COc1ccc(C2=Nc3ccc(C)cc3NC(c3ccc(Cl)cc3)=N2)cc1	7.0%[59 µM]	x	3.6%	11.2%	-1.8%	-23.6%
CC(C)Nc1nc(C#N)nc(Nc2ccccc2)n1	x	x	x	x	x	-15.9%
Cn1c(CN2CCOCC2)nnc1SCC(=O)Nc1cccc(C(F)(F)F)c1	-12.5%[59 µM]	-5.9%	3.7%	10.8%	1.2%	-10.2%
Cc1cc(C)nc(SCC(=O)NC2=NC(=O)C(C)S2)n1 (stereo unspecified)	17.8µM*	u	u	-5.0%	10.8%	u
CCCNc1nc(NCc2ccccc2OC)c2cnn(C)c2n1	-27.0%[12.7 µM]	x	9.3%	30.1%	u	u
COc1cc(O)c(C(CCN2CCN(c3ccccc3)CC2)c2ccc3c(c2)OCO3)c(OC)c1 (stereo unspecified)	u	5.8%	-8.9%	-28.1%	10µM*	17.8µM*
COc1ccc(C(c2c(C)n(C)n(-c3ccccc3)c2=O)c2c(C)n(C)n(-c3ccccc3)c2=O)cc1	28.6%	-0.2%	-1.3%	41.9%	-5.1%	-0.7%
CCNCc1nc2cc(Cl)ccc2c(=O)[nH]1	u	-8.0%	25.4%	40.2%	-3.8%	-5.6%
N#Cc1c(NC(=O)c2ccccc2Cl)n(Cc2ccccc2)c2nc3ccccc3nc12	u	15µM*	u	88.7%	12.2%	16.3%
Cc1[nH]n(-c2ccccc2)c(=O)c1C(c1ccc(O)c([N+](=O)[O-])c1)c1c(C)[nH]n(-c2ccccc2)c1=O	x	23.8µM*	u	-50.8%	x	u
COc1ccc2c(c1)-c1nc(/N=C/c3ccc(O)cc3)sc1CC2	u	-9.9%	-18.0%	-16.4%	50.1µM*	u
CCOC(=O)c1c(C)[nH]c(C)c1S(=O)(=O)N1CCCC(C(=O)Nc2cc(C)ccc2C)C1 (stereo unspecified)	-4.3%[59 µM]	x	15.3%	44.1%	-13.2%	-6.2%
O=C1/C(=C\c2ccco2)SC(=S)N1C1CCS(=O)(=O)C1 (stereo unspecified)	x	-22.2%	12.2%	u	39.8µM*	56.2µM*
O=C(COc1ccccc1)Nc1nn[nH]n1	u	-4.5%	20.2%	33.3%	79.4µM*	79.4µM*
C=CCN1/C(=C2/SC(=S)N(C)C2=O)Sc2ccccc21	39.8µM*	x	x	x	u	x
O=C(Nc1ccc(NC(=O)c2cc([N+](=O)[O-])ccc2N2CCOCC2)cc1)c1cccs1	28.2µM*	-17.6%	17.8%	18.9%	-26.6%	-22.2%
Cc1cc(/C=N/NC(N)=S)c(C)n1-c1ccc(Cl)cc1	-6.6%[59 µM]	29.9µM*	-28.4%	-20.6%	-30.3%	u
Cc1cnc(NC(=O)CCCc2nc3ccccc3s2)s1	35.5µM*	u	u	8.3%	-8.5%	-7.1%
SMILES	G9a block	PLK1 PBD inh	VDR inhibitor	HP1b chromo inh	BAZ2B block	JMJD2A Tudor inh
O=C(NCCc1ccccc1)Nc1nnc([C@@H]2C[C@H](O)[C@@H](CO)O2)s1	x	6.3%	x	x	x	x
COc1ccccc1OCC#CCn1ccnc1	3.16µM*	-28.2%	0.6%	u	17.8µM*	5.62µM*
CC(=O)C1CCC2C3CC=C4N(C)C(=O)CCC4(C)C3CCC12C (stereo unspecified)	x	-8.9%	u	11.2%[57 µM]	x	-6.2%
Cc1ccc(NC(=O)[C@H](CC(C)C)NC(=O)[C@@H]2Cc3ccccc3CN2)cc1	31.6µM*	-5.0%	13.3%	14.7%	u	-24.3%
O=c1[nH]c2cc3c(cc2cc1CN(Cc1nnnn1CC1CCCO1)C1CCCCC1)OCO3 (stereo unspecified)	u	-26.1%	0.3%	39.8%	-5.3%	-25.3%[11.4 µM]
CN1C(=O)CC(Nc2cccc3cccc(N)c23)C1=O (stereo unspecified)	35.5µM*	-4.6%	-17.0%	0.8%	u	u
CCC1=NN2C(=N)/C(=C/c3ccc(OS(=O)(=O)c4ccccc4)cc3)C(=O)N=C2S1	x	u	u	5.0%	-5.2%	-30.8%
O=C(/C=C/c1ccco1)OCn1nnc2ccccc2c1=O	35.5µM*	-7.5%	2.9%	16.6%	56.2µM*	-12.8%
CCn1cnc2cc(NCc3ccc(N(C)C)cc3)ccc21	11.2µM*	-6.2%	8.3%	31.6µM*	10µM*	10µM*
COC(=O)c1ccccc1NC(=O)C1=C(C)C(=O)OC12CCC(C)CC2 (stereo unspecified)	2.6%[59 µM]	x	-4.8%	40.4%	12.1%	11.4%
CC1Sc2ccc(S(=O)(=O)CCC(=O)NCc3ccccc3)cc2NC1=O (stereo unspecified)	-23.4%	u	-14.4%	u	-18.1%[57.1 µM]	79.4µM*
O=C(NC(=S)NCc1ccco1)c1cccc(Cl)c1	70.8µM*	x	x	x	u	x
Cc1ccc(C(=O)Nc2ccccc2C(=O)O)cc1NC(=O)COc1c(C)cccc1C	24.5%[12.7 µM]	-13.8%	-22.8%	31.5%	79.4µM*	-7.5%
O=C(Cn1c(=O)n(Cc2nc(-c3ccccc3)no2)c(=O)c2cc3c(cc21)OCO3)Nc1cccc(C(F)(F)F)c1	-14.7%[59 µM]	x	21.4%	24.5%	-11.9%	-9.3%
CN(c1ccccc1)S(=O)(=O)c1ccc(Cl)c(C(=O)Nc2nn[nH]n2)c1	28.2µM*	-8.7%	-29.8%	24.9%	u	-18.2%
COc1ccc(NC(=O)CCS(=O)(=O)c2ccc3c(c2)NC(=O)C(C)S3)cc1OC (stereo unspecified)	18.2%	6.7µM*	u	0.2%	-16.2%[57.1 µM]	17.8µM*
Cc1cccc(-n2c(-c3ccco3)nc3c(cnn3-c3ccccc3C)c2=O)c1	u	x	-10.8%	-0.3%	x	u
CCN(CC)CCNC(=O)C(Oc1ccccc1)Oc1ccccc1	9.4%	2.9%	1.0%	12.8%	-5.7%	-1.4%
Cc1ccc(C(=O)N/C(=C\c2cn(S(=O)(=O)N(C)C)c3ccccc23)C(=O)NCCN2CCOCC2)cc1	x	-0.9%	-9.7%	31.5%	-3.9%	-20.3%
CCC1(c2ccc(F)cc2)NC(=O)N(CC(=O)Nc2ccc(N3CCCCC3)cc2)C1=O (stereo unspecified)	-5.8%[0.501 µM]	-9.2%	-15.5%	-47.8%	44.7µM*	44.7µM*
CN(CC(=O)Nc1ccc(Cl)c(C(F)(F)F)c1)C(=O)/C=C/c1ccco1	-14.0%	-3.8%	-6.0%	18.9%	-13.2%	-2.8%
